From PubChem BioAssay AID540256 (National Center for Advancing Translational Sciences (NCATS), 2011) come the findings set out here.

Hit rate of the full screen: of about 300,000 compounds, about 3,700 (1.2%) were called active. Roughly 20% stayed inconclusive and do not appear here. Shown is part of a subset that was picked to be rich in actives. A number with no mark means an inactive call. The call rests on the fitted dose curve; tested in HEK293 cells.
On the % scale 0 is the no-effect control and ±100 the full control effect; potency means the concentration at half of the fitted maximal effect.

A short description of the assay: qHTS for Inhibitors of binding or entry into cells for Lassa Virus. Further: nearly all actives have a fitted effect of over 50% in size. The settings on record: Lassa virus pseudotype entry inhibition, cell reporter; series mostly up to 37.9 µM; activity change, negative = inhibition: at the top concentration.
As for `CN(C)CCCn1c(N)c(C#N)c2nc(C#N)c(C#N)nc21`, the Potency is 15.8 µM (active). For the compound `CCCCOc1ccc(C(=O)NCc2ccncc2)cc1`, the “activity change, negative = inhibition” value is 3.13%.

With `O=C(Nc1ccc(NC(=O)c2ccccc2F)cc1)c1ccccc1F`, the “activity change, negative = inhibition” value was -13%.

As to `COc1ccc(C/C(N)=N/OC(=O)c2ccco2)cc1OC`, the “activity change, negative = inhibition” value is 21.5%.

For the compound `CCOc1ncccc1C(=O)Nc1ccc2c(c1)OCCO2`, the “activity change, negative = inhibition” value is 3.99% [at 46.1 µM]. On the same count and under the same terms, the value for `Cc1ccc(OCC(=O)NNC(=S)NCc2ccccc2)cc1` was -3.7%. On the same count and under the same terms, to `O=C(c1cc(C(=O)N2CCN(c3ccc(F)cc3)CC2)cc([N+](=O)[O-])c1)N1CCN(c2ccc(F)cc2)CC1` belongs -26.7%; to `COC(=O)Cc1nc2c(N)nc(N)nc2[nH]c1=O`, -1.05% [at 46.1 µM]; to `O=C(N/N=C/c1ccc(O)c2ccccc12)c1cccnc1`, 16.8%.

Turning to `COc1cccc(-c2nc(S(=O)(=O)c3ccc(C)cc3)c(NCc3ccccc3)o2)c1`, the Potency was 10 µM (active). `CCN(c1ccccc1)S(=O)(=O)c1cccc(C(=O)O)c1`: the “activity change, negative = inhibition” value was 5.63%.

Turning to `O=C(Nc1ccccc1Cl)O/N=C(/c1ccccc1)c1ccccn1`, the “activity change, negative = inhibition” value was -5.93%. In the case of `CC1(C)N=C(N)NC(Nc2ccc(Cl)cc2)=N1`, the “activity change, negative = inhibition” value is 7.27% [at 46.1 µM]. Still for that read-out and setting: the value for `Cc1cccc(C=CC(=O)c2ccc(Cl)cc2)c1` was -0.612%.

`CCOC(=O)CCC(NC(=O)c1ccc(CNc2nc3cc(C(F)(F)F)ccc3nc2C(=O)OCC)cc1)C(=O)OCC` (configuration not stated): the “activity change, negative = inhibition” value was -7.13%. Take `CC1Cc2ccccc2N1S(=O)(=O)c1cccc(C(=O)OCC(=O)N2CCOCC2)c1` (configuration not stated): the “activity change, negative = inhibition” value was -11.3% [at 46.1 µM].

`COc1ccc2c(c1)c(=Cc1ccc(N(C)C)cc1)c1cc(-c3ccccc3)[n+](C)n12`: the Potency is 8.91 µM (active). On to `CCOc1ccc(NC(=O)CCc2c(C)nn(-c3ccc(N4CCCC4)nn3)c2C)cc1`, for which the “activity change, negative = inhibition” value is 3.23% [at 46.1 µM].

For `O=C1CC(c2ccccc2)C(c2ccccc2)=NN1` (configuration not stated), the “activity change, negative = inhibition” value was 1.55% [at 46.1 µM]. As for `CC(C)(C)CC(C)(C)NCC(O)COCCOc1ccc(Br)cc1` (configuration not stated), the Potency is 13 µM (active). As for `O=C(Nc1ccc(NC(=O)c2cccs2)cn1)c1ccco1`, the Potency is 3.98 µM (active).

As for `O=C(COC(=O)C1CCCO1)Nc1nc(-c2ccc(F)cc2)cs1` (configuration not stated), the “activity change, negative = inhibition” value is -0.186% [at 46.1 µM]. The same measure, in the same setting: the value for `Cc1ccc(NC(=O)c2oc3ccc(S(=O)(=O)N4CCCCC4)cc3c2C)cc1Cl` was -5.77% [at 46.1 µM]; that for `Cc1cc(NC(=O)CCC(=O)N(CC(=O)NCC2CCCO2)c2ccccc2C)no1` (configuration not stated) was -4.64%.

On to `Cc1cc(C)cc(NC(=S)NCc2ccc(F)cc2)c1`, for which the “activity change, negative = inhibition” value is 11.6%. On the same count and under the same terms, the value for `O=C(O)c1cnn2c(C(F)(F)F)cc(-c3ccccc3)nc12` was 4.58%. Regarding `Cc1ccc(OC(=O)c2cc3ccccc3o2)cc1`, the “activity change, negative = inhibition” value is -5.21%. On the same count and under the same terms, to `CCOc1ccc(C(=O)Nc2cc(OC)ccc2OC)cc1` belongs 20.4%; to `CC(C)c1ccc(NC(=O)c2ccc(Cn3nc(N4CCN(c5ccccc5)CC4)ccc3=O)o2)cc1`, 16.8% [at 46.1 µM]. Same read-out and setting: to `O=C(COc1ccccc1F)Nc1nc(-c2ccccn2)cs1` belongs -25.7% [at 46.1 µM]. In the case of `CCS(=O)(=O)Nc1ccc(C2=NN(C(C)=O)C(c3cccs3)C2)cc1` (configuration not stated), the “activity change, negative = inhibition” value is -18.5%. As for `COc1cc(NC(=O)c2ccccc2NS(=O)(=O)c2ccc(Cl)s2)cc(OC)c1`, the Potency was 11.2 µM (active). `O=C(CN1C(=O)c2ccccc2S1(=O)=O)N1CCc2ccccc21`: the Potency was 0.259 µM (active).

Take `O=C(Cn1c(-c2cccs2)cc2ccccc21)NCCc1ccc(Cl)cc1`: the “activity change, negative = inhibition” value was 8.67% [at 46.1 µM]. Consider `C=CCNC(=O)C1CC2c3ccccc3C1c1ccccc12` (configuration not stated), for which the “activity change, negative = inhibition” value was 1.7%. Regarding `COc1cccc2sc(NNC(=O)c3nc4ccccc4s3)nc12`, the “activity change, negative = inhibition” value is -3.86%.

For the compound `CC1CN/C(=C\C(=O)c2ccc(Br)cc2)C(=O)N1` (configuration not stated), the Potency is 8.2 µM (active). With `Cc1ccc(CNC(=O)COc2ccc(S(=O)(=O)NC(C)C)cc2)cc1`, the “activity change, negative = inhibition” value was -27.2%. Still for that read-out and setting: to `CCn1c(=S)[nH]c2cc(S(=O)(=O)N3CCOCC3)ccc21` belongs 17%.

For the compound `COc1ccc(/C=C2\CCCC3C2=NN(C(=O)c2scnc2C)C3c2ccc(OC)cc2)cc1` (configuration not stated), the Potency was 1.03 µM (active).

With `CC(C)(C)OC(=O)NNc1c2ccccc2nc2ccccc12`, the Potency was 12.6 µM (active).

As to `CS(=O)(=O)N(CC(=O)N1CCc2ccccc2C1)c1ccc(Br)cc1`, the “activity change, negative = inhibition” value is -2.02%. For the compound `N/C(=N\OC(=O)Nc1ccc(Cl)c(Cl)c1)c1ncc(C(F)(F)F)cc1Cl`, the “activity change, negative = inhibition” value was -1.23%. Turning to `Cc1ccc(OCCSc2nc3ccc(NC(=O)COc4ccc(C)cc4)cc3s2)cc1`, the “activity change, negative = inhibition” value was 6.03% [at 46.1 µM]. On to `O=C(CN1C(=O)c2ccccc2S1(=O)=O)NC1CCCCC1`, for which the “activity change, negative = inhibition” value was 12.3%. With `O=C(NCc1ccc(Cl)cc1)C(=O)NCC1CCCN1S(=O)(=O)c1cccs1` (configuration not stated), the “activity change, negative = inhibition” value is -4.01% [at 46.1 µM]. Turning to `CN(Cc1ccccc1)C(=O)CSc1nc2ccccc2[nH]1`, the “activity change, negative = inhibition” value was 12%. For `C/C(=N\NC(=O)COc1ccc(C)cc1[N+](=O)[O-])c1ccc2c(c1)OCCO2`, the “activity change, negative = inhibition” value is -0.74%. `O=C(c1ccc(F)cc1)N1CCC(C(=O)N2CCN(S(=O)(=O)c3ccccc3Br)CC2)CC1`: the “activity change, negative = inhibition” value was -18.6%. For `Cc1ccccc1-c1nc2scc(CCNC(=O)C(=O)Nc3ccc(F)cc3F)n2n1`, the “activity change, negative = inhibition” value is -11.2% [at 46.1 µM]. As for `CCOC(=O)C1=C(NC(=S)NC(=O)c2ccccc2)c2ccccc2CC1(C)C`, the Potency is 1.41 µM (active). Regarding `Cc1cccc2cc3c(N)c(C(=O)N4CCCc5ccccc54)sc3nc12`, the Potency is 2.82 µM (active).
